# Measured values as given in the supplement of paper PMC6555819.
# Assays:
# Assay in all cases: PBM binding z-score (relative to random genomic background probes); higher = stronger binding; sequences stand for … in GC…GCGATTGACAGCGTAGAATGAAGG
# [1] = tested on: FXR:RXRa (NR concentration 270 nM, RXRa partner concentration 90 nM)
# Summary of the method: (§1)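 Custom Agilent 4×180K protein-binding microarrays carried double-stranded probes. Their 34-nt variable regions held direct-repeat seeds, single-nucleotide variants, half-site ablations and random human genomic background sequences. Arrays were incubated 1 h with ligand-free nuclear receptor dimers in PBS pH 7.4, 2% milk, 0.02% Triton X-100, 1 mM DTT, 0.2 mg/mL BSA and 0.4 mg/ml salmon testes DNA. Antibodies against each partner (one per run) detected binding, and scanned fluorescence was regression-normalized. Binding z-scores use random background probes as reference.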
# [2] = tested on: LXRa:RXRa (NR concentration 270 nM, RXRa partner concentration 90 nM)
# Summary of the method: as §1
# [3] = tested on: LXRa homodimer (NR concentration 270 nM)
# Summary of the method: as §1
# [4] = tested on: LXRb:RXRa (NR concentration 270 nM, RXRa partner concentration 90 nM)
# Summary of the method: as §1
# [5] = tested on: LXRb homodimer (NR concentration 270 nM)
# Summary of the method: as §1
# [6] = tested on: PPARa:RXRa (NR concentration 270 nM, RXRa partner concentration 90 nM)
# Summary of the method: as §1
# [7] = tested on: PPARg:RXRa (NR concentration 180 nM, RXRa partner concentration 90 nM)
# Summary of the method: as §1
# [8] = tested on: PPARg:RXRa 270nM:90nM, anti-RXR (NR concentration 270 nM, RXRa partner concentration 90 nM)
# Summary of the method: as §1
# [9] = tested on: PPARg:RXRa 30nM:10nM, anti-RXR (NR concentration 30 nM, RXRa partner concentration 10 nM)
# Summary of the method: as §1
# [10] = tested on: PPARg:RXRa 90nM:30nM, anti-RXR (NR concentration 90 nM, RXRa partner concentration 30 nM)
# Summary of the method: as §1
# [11] = tested on: PPARg:RXRa DBDmut IVT, anti-RXR (DBD mutation: RXRa K156A/R161A, NR concentration 270 nM, RXRa partner concentration 90 nM)
# Summary of the method: as §1
# [12] = tested on: PPARg:RXRa IVT, anti-PPARg (NR concentration 270 nM, RXRa partner concentration 90 nM)
# Summary of the method: as §1
# [13] = tested on: PPARg DBDmut:RXRa IVT, anti-PPARg (DBD mutation: PPARg1 K132A/R137A, NR concentration 270 nM, RXRa partner concentration 90 nM)
# Summary of the method: as §1
# [14] = tested on: PPARg DBDmut IVT, anti-PPARg (DBD mutation: PPARg1 K132A/R137A, NR concentration 270 nM)
# Summary of the method: as §1
# [15] = tested on: PPARg homodimer (NR concentration 180 nM)
# Summary of the method: as §1
# [16] = tested on: PXR:RXRa (NR concentration 270 nM, RXRa partner concentration 90 nM)
# Summary of the method: as §1
# [17] = tested on: PXR homodimer (NR concentration 270 nM)
# Summary of the method: as §1
# [18] = tested on: RARa:RXR (NR concentration 270 nM, RXRa partner concentration 90 nM)
# Summary of the method: as §1
# [19] = tested on: RARa homodimer (NR concentration 270 nM)
# Summary of the method: as §1
# [20] = tested on: RARb:RXRa (NR concentration 270 nM, RXRa partner concentration 90 nM)
# Summary of the method: as §1
Sequence,PBM binding z-score [1],PBM binding z-score [2],PBM binding z-score [3],PBM binding z-score [4],PBM binding z-score [5],PBM binding z-score [6],PBM binding z-score [7],PBM binding z-score [8],PBM binding z-score [9],PBM binding z-score [10],PBM binding z-score [11],PBM binding z-score [12],PBM binding z-score [13],PBM binding z-score [14],PBM binding z-score [15],PBM binding z-score [16],PBM binding z-score [17],PBM binding z-score [18],PBM binding z-score [19],PBM binding z-score [20]
ATCTCTAGGTAAACGTTCAGTGAATCCCGAGGAT,-0.236,-0.144,-0.301,-0.282,0.657,0.613,1.14,2.17,1.01,1.75,3.11,2.05,0.531,0.761,0.198,-0.434,-0.237,-0.544,-0.155,0.26
TAGCCTAGGTCATTCAGGGCCCAGTATAGAAAGC,4.66,3.59,0.608,2.37,0.858,3.62,1.96,2.34,0.126,1.56,1.83,2.54,0.246,-0.28,1.19,1.88,-0.155,2.32,-0.0549,3.54
GTACCAAGGTGAACAGGTCGTTGATGAGTAGGCG,0.658,0.647,-0.308,0.422,-0.997,2.34,1.64,1.88,0.3,1.02,1.79,3,-0.0563,-0.667,0.811,0.437,-0.13,1.38,-0.00415,2.09
CCTCGGAGGACAGAAGGTCAGTGCTGTCCGCTTT,1.08,1.1,-0.0896,0.672,-0.597,1.49,-0.509,0.452,-0.825,-0.242,-0.0749,-0.108,-0.925,-2,1.55,1.18,-0.686,1.65,-0.0741,3.28
CCTACTGGGCCATTCAGAGGTCATTGAGCATATG,2.93,4.74,6.54,3.65,0.261,4.02,2.49,3.28,1.01,2.38,4,4.21,0.182,-0.178,2.75,4.88,2.54,4.74,0.462,3.14
GGAACGAGGGCATTCGAGCTGATAGCATGGCGAT,0.586,0.0957,-0.939,-0.339,-0.953,1.17,0.733,0.363,-0.239,-0.177,2.71,1.64,-0.32,-0.167,-0.0868,0.26,-0.341,-0.000407,-0.846,1.45
TGTCAAAGTTCAAAGGTAACCTAAGTATCCACAC,7.3,6.43,4.99,5.02,2.06,6.03,8.74,7.74,5.57,7.47,0.886,4.82,1.02,0.289,3,5.7,4.14,6.39,1.28,5.09
GCTTACGGCTCAAAGGTTATAGCATGAATAGAAT,0.876,1.45,0.0597,1.7,-0.639,2.62,2.18,3.88,1.46,3.1,-0.386,0.149,-0.0168,0.142,0.0753,1.47,-0.195,2.06,0.137,1.21
ATATGTAGGTTATTGGGTCATTCAGTTTGCGCAT,2.82,3.05,2.1,2.62,1.34,5.16,8.04,6.41,3.93,5.9,7.67,8.16,4.52,3.64,4.1,3.06,4.6,3.36,2.83,2.5
ACTTACCGGTCAACGAGGTTATAGCACGCGTATA,2.61,3.17,2.47,1.96,1.3,2.3,1.3,1.2,0.21,0.785,1.22,1.9,0.959,1.45,1.88,2.33,1.42,2.38,1.15,3.08
CAAACTAGGTCAAGGTCAGAGTCGGTTTGTGCCA,5.93,4.35,1.98,3.26,0.405,5.7,9.05,7.77,6.36,8.17,8.39,8.85,4.94,5.19,4.13,4.13,1.18,4.4,2.46,5.06
AATACAGGGTCATCGTAGGCCAGAGTTCGCACAG,7.34,6.57,3.73,4.63,1.44,5.93,7.18,6.46,2.9,5.18,2.96,4.45,1.89,1.85,3.53,5.76,2.02,5.59,0.95,4.33
ATCTCTCGGTAAAGATAGTTCAGTGAATGCAAAT,0.327,1.31,0.62,0.406,0.893,0.353,0.0238,0.0221,0.409,0.333,-0.304,0.216,0.814,0.624,1.08,0.754,0.572,0.965,1.32,0.868
CATACTGGGCCATCAGGTCATTGATATCAACGTT,1.86,1.46,1.4,1.75,0.36,2.86,2.91,3.57,1.42,2.43,4.24,4.71,0.816,1.18,1.3,1.99,0.876,2.16,0.345,2.25
CCTAGTTAGTCAAGGTCACACACGCTATAGGTAC,4.07,4.91,3.93,3.98,1.49,3.99,2.29,2.75,1.02,1.79,1.6,2.69,1.12,1.42,3.64,4.25,2.22,4.4,2.9,4.01
ACTATTAGTTGACTTAGAGCAACCGATACGACGC,-0.404,0.0474,-0.0686,0.0226,0.635,-0.306,0.964,-0.296,0.379,0.173,-0.101,0.383,1.2,1.1,0.577,-0.152,0.119,-0.00338,1.16,0.073
TAGCCTAGGTCATTGGGCCAGCATAGTACGCATC,3.88,3.2,0.466,1.87,-0.0227,3.46,3.57,3.71,0.617,2.5,2.61,3.89,0.103,-0.682,0.524,1.58,-0.351,2.11,-0.399,3.64
AGTCAAAGTTCCTCTAGGTAACGTAAGATATGCT,-0.245,-0.144,-0.104,-0.00782,-0.432,0.0097,0.612,0.996,0.256,0.424,-0.227,1.14,-0.00849,0.378,-0.0696,0.0815,-0.225,0.241,0.00507,0.881
TCGAGTAGGTCACCAATGGGGCATTCAGCTTTCT,3.29,3.16,-0.128,2.79,-0.57,4.45,5.85,5.14,2.8,4.74,5.54,6.57,0.462,0.45,1.71,2.42,-0.543,3.13,-0.919,3.84
CCGACTGGGGCATAAGATTACCATAAGCCAGCCC,-0.495,-0.33,-0.319,-0.411,-1.33,0.114,1.12,0.921,-0.305,0.461,3.26,1.75,-0.988,-1.17,0.089,-0.666,-0.41,-0.621,-0.486,0.112
CCTAGTTGGTCAAGGTCAGACACGCTATAGGTAC,2.19,2.38,1.11,2.12,0.541,2.78,1.85,2.26,0.813,1.73,1.83,2.54,0.343,0.91,2.01,2.52,1.51,2.45,2.36,3.6
TCATACAGGTAAACAGGTGAAAGTCCGTAAGTTA,0.989,1.11,0.506,1.2,0.202,2.18,1.6,3.16,4.13,3.71,3.22,2.7,0.361,1.11,1.16,1.03,0.792,1.42,1.16,0.895
CGTCCAAGGTAAAAGGTCAGTGAAGAGATGACGG,3.59,3.34,0.701,3.27,-0.538,5.23,6.53,6.49,4.59,6.15,0.99,3.62,-0.145,0.215,2.6,3.83,0.564,5.16,1.15,4.44
CAAACTCGGTCAAGAGGTCAAAGTCCGCTTCCCG,6.2,5.96,6.55,5.13,1.61,5.82,5.83,5.99,3.41,5.47,4.29,5.27,1.06,1.86,4.18,5.89,2.01,6.63,1.95,5.01
TAGCCTAGGTCAGATCCGGCCAGTATACGCTATA,1.78,1.41,-0.272,1.05,-0.172,1.69,0.79,0.773,-0.199,0.368,0.634,1.52,0.095,-0.353,0.289,1.09,-0.796,1.12,-0.924,3.17
GGAACGAGGGCATTCGAGTAGATAGCATGGCGAT,0.816,0.394,-0.428,0.0953,-0.937,1.33,1.11,0.886,-0.0142,0.304,2.87,2.05,-0.011,-0.669,-0.256,0.557,-0.0789,0.335,-0.251,1.56
ACTATCAGTTGACTTAGGGCAACCGATACGACGC,0.0979,0.0623,0.0822,-0.0416,0.543,0.113,0.908,0.0453,0.141,0.385,-0.371,0.386,0.456,0.545,0.231,-0.0461,0.241,0.465,0.08,0.877
CGAACTTGGTCAGAACAGGACAGTGAAGGATGAT,-0.314,-0.426,-0.321,-0.516,-0.663,-0.129,0.567,-0.142,-0.0842,-0.55,-0.158,0.0276,0.221,-0.53,-0.163,-0.41,0.0699,0.0937,-0.39,0.542
ATCTCTAGGTAATGTTCAGTGAAAGATCGATAGA,0.347,0.554,0.048,0.107,1.09,0.239,0.489,0.323,0.558,0.276,2.57,1.63,1.27,1.25,0.598,0.381,0.219,0.543,0.802,0.148
